Many of the other results were omitted from the sample, so hits are more common in it than they were.
ST2 IL33 inh – inhibitors of human ST2 (IL1RL1) binding to IL-33. Q01638. AlphaLISA ST2-Fc/biotin-IL-33 interaction, 1 h. inhibition, % for hits at 17 µM. actives 2.3% (n = 78,000). AID 1259354; in the data active = inhibition above about 30%
Target sequence (Q01638 whole entry, looked up): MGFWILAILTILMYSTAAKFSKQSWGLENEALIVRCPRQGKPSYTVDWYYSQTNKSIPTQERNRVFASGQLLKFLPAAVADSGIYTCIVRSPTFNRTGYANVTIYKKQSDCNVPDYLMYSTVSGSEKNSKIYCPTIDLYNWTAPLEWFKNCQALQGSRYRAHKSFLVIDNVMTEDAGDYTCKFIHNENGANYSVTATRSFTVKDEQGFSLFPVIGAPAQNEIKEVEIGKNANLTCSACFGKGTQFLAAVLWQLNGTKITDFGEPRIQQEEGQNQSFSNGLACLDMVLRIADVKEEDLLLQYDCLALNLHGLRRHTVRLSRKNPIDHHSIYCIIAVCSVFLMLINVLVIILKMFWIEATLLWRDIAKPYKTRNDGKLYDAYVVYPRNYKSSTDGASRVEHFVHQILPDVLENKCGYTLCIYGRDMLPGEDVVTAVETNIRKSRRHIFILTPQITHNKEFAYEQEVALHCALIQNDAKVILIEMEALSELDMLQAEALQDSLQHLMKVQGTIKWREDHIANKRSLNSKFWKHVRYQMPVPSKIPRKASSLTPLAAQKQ
Numbers stand for hits; 0 = inactive.

SMILES | ST2 IL33 inh
O=C(Nc1ccc(N2CCOCC2)cc1)c1ccc(Br)cc1 | 0
O=C1C(=Cc2cccn2-c2ccc(Cl)cc2)C(=O)c2ccccc21 | 0
O=C(CCS(=O)(=O)Cc1ccccc1F)N1CCC2(CC1)OCCO2 | 0
COc1ccccc1-c1ccnc(-n2ncc(C(=O)NCc3cccc(F)c3)c2C2CC2)n1 | 0
CC1=C[C@@H](CO)[C@H](C(C)C)C[C@H]1CC(=O)N1CCN(c2ccccn2)CC1 | 0
Cc1cc(C(=O)N2CCC(n3nccc3NC(=O)Nc3ccccc3Cl)CC2)c(C)o1 | 0
CC1=CC(=O)C(C(C)C)=C/C1=N\Oc1c([N+](=O)[O-])cc(Cl)cc1[N+](=O)[O-] | 62%
O=C(CN1C(=O)S/C(=C/c2ccccc2)C1=O)Nc1ccccc1Cl | 0
CC1CCCC(NC(=O)c2cc(=O)[nH]c3ccc(S(=O)(=O)N4CCCCC4C)cc23)C1C (stereo not given) | 0
O=C(CSc1nnc2c3ccccc3n(CCc3ccccc3)c2n1)N1CCOCC1 | 33%
CCc1nnc(CN(C)Cc2cccc(C(=O)Nc3ccnn3C)c2)o1 | 0
Cc1ccccc1Cn1c(NCc2ccccc2)nc2c1c(=O)n(C)c(=O)n2C | 0
Cc1ccc(C(=O)c2ccccc2C(=O)N2CCn3cncc3C2)cc1 | 0
COc1ccc(/C=C/C#N)cc1OC | 0
CCCn1ccnc1-c1c(-c2ccccc2)ncn1Cc1cccnc1 | 0
COc1cccc(C(=O)Nc2nnc(-c3ccccc3)s2)c1 | 0
Cc1c(CC(Cl)(Cl)Cl)c2c(n1O)CC(C)(C)CC2=O | 0
c1cnn(-c2cc(N3CCC(n4cc(-c5ccsc5)nn4)CC3)ncn2)c1 | 0
CC1CCN(C(=O)c2ccccc2Cl)CC1 | 0
COc1cc(N/C=C(\C#N)c2nc(-c3cc4ccccc4oc3=O)cs2)c(OC)cc1Cl | 0
CN(C(=O)Cn1c(=O)n(-c2ccc(F)cc2F)c(=O)c2sccc21)c1ccccc1 | 47%
COc1ccc(N(CC(=O)Nc2ccc(F)cc2)S(=O)(=O)c2ccccc2)c(OC)c1 | 0
CC(=O)c1cccc(NS(=O)(=O)c2cc(Br)cc3c2N(C(C)=O)C(C)C3)c1 (stereo not given) | 0
CCN(CC)c1ccc(C2Oc3nc(SC)nnc3-c3ccccc3N2C(C)=O)c(OC)c1 (stereo not given) | 36%
Cn1c(CNc2ccccc2)cc(=O)n(C)c1=O | 0
SMILES | ST2 IL33 inh
CCCn1nc(C)c(CNC(=O)c2sc(CC)nc2C)c1C | 0
COc1cc(Cl)c(S(=O)(=O)NCc2ccc3c(c2)OCO3)cc1Cl | 0
O=C1CSC(c2cccc(Cl)c2Cl)N1c1ccccn1 (stereo not given) | 0
Cc1cccc2oc(-c3cccc(N=Cc4cccc([N+](=O)[O-])c4O)c3)nc12 | 0
CC(=O)c1cccc(N2CN=c3s/c(=C\c4cccnc4)c(=O)n3C2)c1 | 0
CCN(CC)c1ccc(C(=O)Nc2nc3ccc4sc(C)nc4c3s2)cc1 | 0
CC[C@H]1CN(S(=O)(=O)c2c(C)noc2C)CC[C@H]1CC(=O)NCCSC | 0
Cc1cccc(C2=N/C(=C\c3ccc(Br)cc3)C(=O)O2)c1 | 0
CC(=O)c1ccc(NC(=O)c2ccccc2I)cc1 | 0
O=[N+]([O-])c1cc(C=Nc2ccc(-c3nc4ncccc4o3)cc2)ccc1Cl | 0
N#Cc1cc2c(=O)n3ccccc3nc2n(CCc2ccccc2)c1=N | 0
CN(C)c1ccc(CN2C[C@H](O)C[C@H]2c2nc(-c3ccccn3)no2)cc1 | 0
CCc1cccc(OCCCN(C)C(=O)c2ccc(=O)n(C)c2)c1 | 0
CN(C)/C(=C1/c2cc([N+](=O)[O-])ccc2-c2c1cc([N+](=O)[O-])cc2[N+](=O)[O-])N1CCOCC1 | 79%
CC(=O)OC(C)(C)/C=C/C(=O)[C@](C)(O)[C@H]1C(O)C[C@@]2(C)[C@@H]3CC=C4[C@@H](C=C(O[C@@H]5O[C@H](CO)[C@@H](O)[C@H](O)[C@H]5O)C(=O)C4(C)C)[C@]3(C)C(=O)C[C@]12C (stereo not given in full) | 0
NC(=O)c1nn2c(c1Cl)NC(c1ccco1)CC2C(F)(F)F (stereo not given) | 0
Cc1ccc2c(c1)c1c(n2CCC#N)C(=O)CCC1 | 0
N#C/C(=C\c1ccc(-c2cccc(C(F)(F)F)c2)o1)C(=O)O | 0
COc1ccccc1/C=C1/SC(N2CCN(C)CC2)=NC1=O | 0
COc1cccc(NC(=O)CN(c2ccc(Cl)c(Cl)c2)S(C)(=O)=O)c1 | 96%
CCCOCCOC(=O)C1=C(C)NC2=C(C(=O)C(C(=O)OC)C(C)C2)C1c1ccc(C)o1 (stereo not given) | 0
CCn1cc(C(=O)NC2CCCCCCC2)c(=O)c2cc(S(=O)(=O)N3CCCCC3)ccc21 | 0
O=C1NCC2(CCCN(c3nnnn3-c3ccccc3)CC2)O1 (stereo not given) | 0
O=C(O)CC1(c2ccccc2)C(=O)c2ccccc2C1=O | 0
O=C(O)c1ccc2c(c1)C(=O)/C(=C\c1ccco1)C2=O | 71%
SMILES | ST2 IL33 inh
O[C@@H]1C[C@@H](c2nc(-c3ccncc3)no2)N(Cc2ccc(-c3ccccn3)cc2)C1 | 33%
Cc1cccc(NC(=O)c2ccc([N+](=O)[O-])cc2Cl)c1 | 31%
Cc1cccc(C(=O)NC(NC2CCS(=O)(=O)C2)C(Cl)(Cl)Cl)c1 (stereo not given) | 0
Cc1ccc(NC(=O)N[C@@H]2C=C(C(=O)N[C@H](C)C(N)=O)C[C@@H](O)[C@@H]2O)cc1 | 0
CNC(=O)c1ccc(C)c([N+](=O)[O-])c1 | 0
COc1cc([N+](=O)[O-])ccc1NC(=O)C(c1ccccc1)c1ccccc1 | 0
NC(=O)C1CCN([C@H]2[C@@H]3OC[C@@H](O3)[C@@H](NCc3cnc4ccccc4c3)[C@@H]2O)CC1 | 0
CCc1ccc(Cn2c(CNS(=O)(=O)c3ccccc3Cl)nc3cccnc32)cc1 | 0
N#Cc1c(-c2ccc(F)cc2)cc(-c2cccs2)nc1SCC(N)=O | 0
C=CCNc1ncnc2c1cnn2-c1ccc(OC)cc1 | 0
C=CC(C)(O)CC/C=C(\C)CCC(O)C(C)(C)O (stereo not given) | 43.0%
Cc1ccc(S(=O)(=O)Nc2cccc(C(=O)NN)c2)cc1 | 0
Cc1ccc(C2CC(c3cccs3)=NN2S(=O)(=O)c2ccc(C)cc2)cc1 (stereo not given) | 33%
O=[N+]([O-])c1ccc(N2CCN(c3ccccc3)CC2)c(S(=O)(=O)N2CCCCC2)c1 | 50%
COc1ccc(NC(=O)Nc2ccc(Cl)cc2)c(OC)c1 | 0
O=c1oc2cc(O)ccc2cc1-c1nc(-c2ccc3ccccc3c2)cs1 | 0
O=C1OC(c2ccc3c(c2)OCO3)=N/C1=C\c1ccccc1Br | 0
FC(F)(F)c1ccc(N2CCN(Cc3ccccc3)CC2)nc1 | 0
O=[N+]([O-])c1cc2c(cc1C=Nc1ccc(O)c(-c3nc4ccccc4o3)c1)OCO2 | 35.0%
COc1ccccc1/C=C1\N=C(c2cc([N+](=O)[O-])cc([N+](=O)[O-])c2)OC1=O | 0
CCOC(=O)C1CCN(C(=O)c2ccccc2NC(=O)c2nsc3ccccc23)CC1 | 0
O=C(NCc1ccc2c(c1)OCO2)c1cccc(I)c1 | 0
Cc1cccc(N=Cc2nc(-c3ccc(Cl)cc3)oc2O)c1 | 0
CCCN(CC#Cc1ccccc1)C(=O)c1ccc2nccn2c1 | 0
Cc1ccccc1OCCOc1ccc([N+](=O)[O-])cc1/C=C1\C(=O)NN(c2ccccc2)C1=O | 35.0%
CC(Oc1ccccc1)C(=O)N1CCN(c2ccc([N+](=O)[O-])cc2)CC1 (stereo not given) | 48.0%

Screening results from PubChem.
